Results reported in PubChem BioAssay (Tox21).
Several values for one entry are separate records, joined by “and”; a condition that tells them apart may be missing. Equal values may be shown once. A number with no mark means an inactive call. Inconclusive results are not listed. Entries that show only a call come without a potency. Activity calls are given as the source filed them. Unless noted, calls follow the shape of the dose curve; as a rule, active = well fitted curve in the direction sought with a large enough effect in the repeat runs; inconclusive = weak or mixed curves; inactive = no such curve, though single readings can be large; an effect the other way counts as inactive or inconclusive.

Columns and labels:
[1] = qHTS assay to identify small molecule antagonists of the sonic hedgehog signaling (Shh) pathway (AID 1259369; calls by dose curve; also: nearly all actives have a fitted effect of over 45% in size; also: potency is read from the fitted curve at half-maximal effect)
In short: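 Screening used 3T3Gli1-Luc cells at 2,000 per well, compounds delivered in DMSO, and conditioned medium as agonist stimulus; plates incubated 24hr at 37 C and 5% CO2 before a 30min luciferase step.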

[2] = qHTS assay to identify small molecule agonists of the androgen receptor (AR) signaling pathway in the presence of an antagonist - cell viability counter screen (AID 1259379); also: nearly all actives have a fitted effect of over 25% in size; also: potency is read from the fitted curve at half-maximal effect
In short: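 In MDA-kb2 cells (human breast carcinoma, MMTV-luciferase), compounds at 15 concentrations plus 3.0uM nilutamide; 16 hr, 37C, 0% CO2; CellTiter-Fluor fluorescence read for viability.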

[3] = qHTS assay to identify small molecule agonists of the estrogen receptor beta (ER-beta) signaling pathway - cell viability counter screen (AID 1259380); also: nearly all actives have a fitted effect of over 30% in size; also: potency is read from the fitted curve at half-maximal effect
In short: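 Viability of ER-beta-UAS-bla HEK293T cells was determined by CellTiter-Glo luminescence following 16 hr treatment with test compounds at 37C.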

[4] = qHTS assay to identify small molecule antagonists of the estrogen receptor beta (ER-beta) signaling pathway - cell viability counter screen (AID 1259382); also: nearly all actives have a fitted effect of over 55% in size; also: potency is read from the fitted curve at half-maximal effect
In short: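 Tox21 10K library tested in qHTS format on ER-beta-bla HEK293T cells stimulated with 1nM E2; 16 hr treatment at 37C. Same-well CellTiter-Glo luminescence served as the cell viability measure.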

[5] = qHTS assay to identify small molecule agonists of the estrogen receptor alpha (ER-alpha) signaling pathway in the presence of an antagonist - cell viability counter screen (AID 1259386);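 also: cells exposed to compounds for 22 h at 37 °C before the viability read; nearly all actives have a fitted effect of over 30% in size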; also: potency is read from the fitted curve at half-maximal effect
In short: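 Fluorescent CellTiter-Fluor viability signal from VM7Luc4E2 cells, with the reagent added during the final hour of a 22hr compound exposure at 37C in the presence of 10.0nM ICI-182,780.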

[6] = biological target: Progesterone receptor (Homo sapiens) (UniProt P06401); test: qHTS assay to identify small molecule agonists of the progesterone receptor (PR) signaling pathway (AID 1346784; calls by dose curve; also: nearly all actives have a fitted effect of over 30% in size; also: potency is read from the fitted curve at half-maximal effect)
In short: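 The screen uses PR-UAS-bla HEK 293T cells in charcoal-stripped serum (2%). Compounds are applied for 16 hr at 37C after a 6 hr pre-incubation, and reporter activity is detected with a FRET beta-lactamase substrate after 2 hr at room temperature.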

[7] = biological target: Progesterone receptor (Homo sapiens) (UniProt P06401); test: qHTS assay to identify small molecule antagonists of the progesterone receptor (PR) signaling pathway (AID 1346795; active = well fitted inhibition curve with a large enough effect in the signal ratio in the repeat runs, not every such curve was filed as active; the % refers to the signal ratio; also: potency is read from the fitted curve at half-maximal effect)
In short: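 After 6 hr plating at 37C in 2% stripped-serum medium, PR-UAS-bla HEK293T cells got compounds, then 1 nM R5020. Sixteen hours later, LiveBLAzer substrate was applied for 2 hr at room temperature and fluorescence was recorded.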

[8] = qHTS assay to identify small molecule agonists of the progesterone receptor (PR) signaling pathway - cell viability counter screen (AID 1346799; calls by dose curve; also: nearly all actives have a fitted effect of over 45% in size; also: potency is read from the fitted curve at half-maximal effect)
In short: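 Viability was scored by ATP luminescence (CellTiter-Glo, 30 min, room temperature) in the same wells used for the reporter readout, after 16 hr compound exposure of PR-UAS-bla HEK293T cells.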

[9] = qHTS assay to identify small molecule antagonists of the TGF-beta/Smad signaling pathway - cell viability counter screen (AID 1346824); also: nearly all actives have a fitted effect of over 50% in size; also: potency is read from the fitted curve at half-maximal effect
In short: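 Cytotoxicity counter-screen run in the same wells as the beta-lactamase Smad reporter read: CellTiter-Glo luminescence after 30 min at room temperature. HEK 293T SBE-bla cells had 5 hr compound exposure at 37 C with TGF-beta1 (0.25 ng/mL stock).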

[10] = qHTS assay to identify small molecule agonists of the TGF-beta/Smad signaling pathway - cell viability counter screen (AID 1346829); also: nearly all actives have a fitted effect of over 45% in size; also: potency is read from the fitted curve at half-maximal effect
In short: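 Tox21 qHTS format: SBE-bla HEK 293T cells treated with DMSO-dissolved compounds for 5 hr; CellTiter-Glo luminescence after 30 min at room temperature.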

[11] = qHTS assay to identify small molecule agonists of the TGF-beta/Smad signaling pathway (AID 1346859; active = well fitted activation curve with a large enough effect in the signal ratio in the repeat runs, not every such curve was filed as active; the % refers to the signal ratio; also: series mostly up to about 77 µM)
In short: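 Dual-wavelength fluorescence (460/530 nm emission) quantified beta-lactamase expression under the Smad binding element in HEK 293T cells following 5 hr compound treatment at 37 C.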

[12] = qHTS assay to identify small molecule agonists or antagonists of the thyroid stimulating hormone receptor (TSHR) signaling pathway - wild type cell line counter screen (AID 1259384; calls by dose curve)
In short: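 Counter screen in untransfected Hek293: compounds (15-point titration, triplicate) plus phosphodiesterase inhibitor Ro20-1724 added after 18 h plating; 30 min RT. Intracellular cAMP via competitive d2/cryptate immunoassay, 1 h incubation.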

[13] = qHTS assay to identify small molecule antagonists of the progesterone receptor (PR) signaling pathway - cell viability counter screen (AID 1346798); also: series mostly up to about 92 µM; nearly all actives have a fitted effect of over 50% in size
In short: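 Viability was determined by ATP-based luminescence (CellTiter-Glo) in PR-UAS-bla HEK293T cells cultured in 2% charcoal-stripped serum and incubated 16 hr with compounds under R5020 stimulation.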

[14] = biological target: Thyrotropin-releasing hormone receptor (Homo sapiens) (UniProt P34981); test: qHTS assay to identify small molecule antagonists of the thyrotropin-releasing hormone receptor (TRHR) signaling pathway (AID 1346877; active = well fitted inhibition curve with a large enough effect in the repeat runs, not every such curve was filed as active; also: series mostly up to about 51 µM)
In short: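 In this cell-based calcium flux format, HEK293 cells expressing TRHR received test compound for 5 min before the agonist TRH (1 nM final). Dye loading lasted 2 h at 37 °C.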

[15] = biological target: Thyrotropin-releasing hormone receptor (Homo sapiens) (UniProt P34981); test: qHTS assay to identify small molecule agonists of the thyrotropin-releasing hormone receptor (TRHR) signaling pathway (AID 1346891; calls by dose curve; also: potency is read from the fitted curve at half-maximal effect; as to activation: series mostly up to about 58 µM)
In short: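 Kinetic fluorescence (3 min, 1 s intervals) reported intracellular calcium after compound transfer onto TRHR-Hek293 cells pre-loaded with dye for 2 h at 37 °C.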

[16] = biological target: Estrogen receptor (Homo sapiens) (UniProt P03372); test: qHTS assay to identify small molecule agonists of the estrogen receptor alpha (ER-alpha) signaling pathway in the presence of an antagonist (AID 1259383; calls by dose curve; also: nearly all actives have a fitted effect of over 15% in size; also: potency is read from the fitted curve at half-maximal effect; as to activation: top concentration of the series differs between compounds)
In short: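 In VM7Luc4E2 cells, 4,000 per well, compounds at 15 concentrations were co-incubated 22hr at 37C with 10.0nM final ICI-182,780. Luminescence from the stably transfected 4×ERE-luciferase reporter was recorded 30min after ONE-Glo addition.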

[17] = biological target: Thyrotropin receptor (Homo sapiens) (UniProt P16473); test: qHTS assay to identify small molecule antagonists of the thyroid stimulating hormone receptor (TSHR) signaling pathway (AID 1259385; calls by dose curve; also: nearly all actives have a fitted effect of over 20% in size; also: potency is read from the fitted curve at half-maximal effect)
In short: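 Antagonist mode: compound-treated TSHR-expressing HEK293 cells were stimulated with 1.5 ng/mL TSH (final) in presence of Ro20-1724 for 30 min at RT. HTRF cAMP detection after 1 h; each compound tested at 15 concentrations, triplicate.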

Chain of Estrogen receptor (Homo sapiens) (P03372 whole entry, looked up): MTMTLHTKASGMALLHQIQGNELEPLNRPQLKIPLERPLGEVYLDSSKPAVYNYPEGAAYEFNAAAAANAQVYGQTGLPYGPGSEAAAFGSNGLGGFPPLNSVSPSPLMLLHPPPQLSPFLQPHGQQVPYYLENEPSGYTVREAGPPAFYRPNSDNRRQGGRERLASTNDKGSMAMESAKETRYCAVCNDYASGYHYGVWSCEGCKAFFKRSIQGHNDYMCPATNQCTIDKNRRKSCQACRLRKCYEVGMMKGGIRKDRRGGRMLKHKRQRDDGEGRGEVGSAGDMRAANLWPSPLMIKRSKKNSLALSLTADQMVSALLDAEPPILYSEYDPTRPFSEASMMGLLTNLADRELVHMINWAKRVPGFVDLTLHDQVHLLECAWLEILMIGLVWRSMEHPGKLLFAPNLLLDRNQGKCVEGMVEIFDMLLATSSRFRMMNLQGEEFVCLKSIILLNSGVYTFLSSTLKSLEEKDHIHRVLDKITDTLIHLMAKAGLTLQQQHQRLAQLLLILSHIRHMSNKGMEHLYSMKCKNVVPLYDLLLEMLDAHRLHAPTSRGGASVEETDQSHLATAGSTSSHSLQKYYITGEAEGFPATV
Chain of Thyrotropin-releasing hormone receptor (Homo sapiens) (P34981 whole entry, looked up): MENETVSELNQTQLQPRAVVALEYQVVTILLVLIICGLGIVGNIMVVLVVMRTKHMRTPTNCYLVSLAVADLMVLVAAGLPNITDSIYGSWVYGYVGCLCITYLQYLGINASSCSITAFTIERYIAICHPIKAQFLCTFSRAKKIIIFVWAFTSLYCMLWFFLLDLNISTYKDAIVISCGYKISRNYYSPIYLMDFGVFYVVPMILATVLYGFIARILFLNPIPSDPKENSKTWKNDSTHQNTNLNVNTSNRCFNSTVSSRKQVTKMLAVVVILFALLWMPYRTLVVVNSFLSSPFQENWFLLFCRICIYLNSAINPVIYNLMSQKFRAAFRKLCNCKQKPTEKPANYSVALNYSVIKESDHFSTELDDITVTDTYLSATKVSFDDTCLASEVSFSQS
Chain of Progesterone receptor (Homo sapiens) (P06401 whole entry, looked up): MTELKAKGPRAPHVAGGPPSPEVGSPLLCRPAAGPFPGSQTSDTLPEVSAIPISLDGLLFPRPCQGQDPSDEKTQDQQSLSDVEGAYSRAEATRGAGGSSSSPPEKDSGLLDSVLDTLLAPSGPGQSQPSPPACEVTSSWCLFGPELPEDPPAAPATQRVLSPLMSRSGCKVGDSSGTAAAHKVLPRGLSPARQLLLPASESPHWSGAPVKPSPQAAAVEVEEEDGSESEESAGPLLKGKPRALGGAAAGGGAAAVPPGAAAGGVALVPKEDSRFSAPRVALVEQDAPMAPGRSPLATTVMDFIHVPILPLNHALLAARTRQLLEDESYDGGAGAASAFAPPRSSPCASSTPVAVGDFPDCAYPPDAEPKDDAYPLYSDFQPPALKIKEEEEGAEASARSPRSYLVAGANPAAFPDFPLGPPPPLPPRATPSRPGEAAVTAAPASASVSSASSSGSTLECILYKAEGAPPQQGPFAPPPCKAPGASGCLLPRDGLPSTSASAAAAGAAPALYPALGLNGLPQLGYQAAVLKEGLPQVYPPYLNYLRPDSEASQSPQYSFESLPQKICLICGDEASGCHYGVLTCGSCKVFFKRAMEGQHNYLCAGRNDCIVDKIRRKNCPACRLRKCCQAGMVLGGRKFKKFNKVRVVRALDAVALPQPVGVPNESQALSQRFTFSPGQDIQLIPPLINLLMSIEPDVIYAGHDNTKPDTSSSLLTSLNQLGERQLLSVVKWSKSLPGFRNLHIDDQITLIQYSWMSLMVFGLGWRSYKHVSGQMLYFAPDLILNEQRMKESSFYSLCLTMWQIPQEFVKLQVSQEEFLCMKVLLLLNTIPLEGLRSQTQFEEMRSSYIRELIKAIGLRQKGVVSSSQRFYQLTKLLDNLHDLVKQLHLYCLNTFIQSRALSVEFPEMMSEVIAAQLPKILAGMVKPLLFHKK
Chain of Thyrotropin receptor (Homo sapiens) (P16473 whole entry, looked up): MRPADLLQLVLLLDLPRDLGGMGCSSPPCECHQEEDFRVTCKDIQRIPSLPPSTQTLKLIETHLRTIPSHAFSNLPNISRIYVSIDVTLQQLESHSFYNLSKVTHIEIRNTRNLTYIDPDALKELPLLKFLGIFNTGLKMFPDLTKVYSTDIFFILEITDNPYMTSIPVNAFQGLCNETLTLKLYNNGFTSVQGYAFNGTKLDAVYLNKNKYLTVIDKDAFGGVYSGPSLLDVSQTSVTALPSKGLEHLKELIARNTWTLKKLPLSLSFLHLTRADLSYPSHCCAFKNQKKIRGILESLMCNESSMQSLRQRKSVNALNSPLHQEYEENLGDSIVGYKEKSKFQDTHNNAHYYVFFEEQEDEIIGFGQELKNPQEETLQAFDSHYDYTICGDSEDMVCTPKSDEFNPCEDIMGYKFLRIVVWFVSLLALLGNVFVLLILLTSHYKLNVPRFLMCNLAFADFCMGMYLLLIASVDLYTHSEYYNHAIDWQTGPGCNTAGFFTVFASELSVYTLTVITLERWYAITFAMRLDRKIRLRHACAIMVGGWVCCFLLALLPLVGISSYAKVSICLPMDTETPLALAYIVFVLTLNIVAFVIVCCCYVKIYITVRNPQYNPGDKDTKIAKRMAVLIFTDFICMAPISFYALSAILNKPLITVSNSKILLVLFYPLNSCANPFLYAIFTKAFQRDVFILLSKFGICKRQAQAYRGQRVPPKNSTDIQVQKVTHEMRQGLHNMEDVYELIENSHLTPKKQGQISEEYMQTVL

Structure (SMILES) | Potency [1] | Potency [2] | Potency [3] | Potency [4] | Potency [5] | Potency [6] | Potency [7] | Potency [8] | Potency [9] | Potency [10] | outcome [11] | Potency [12] | Potency [13] | Potency [14] | Potency [15] | Potency [16] | Potency [17]
CC(=O)[O-].CC(=O)[O-].O.O.[Zn+2] | inactive | inactive | inactive | inactive | inactive | inactive | inactive | inactive | inactive | inactive | inactive | – | – | – | – | – | –
Clc1cc(Cl)c(-c2cc(Cl)c(Cl)cc2Cl)cc1Cl | inactive | inactive | inactive | inactive | inactive | inactive | 10.2 µM (active) | inactive | inactive | inactive | inactive | inactive | inactive | inactive | inactive | – | –
CCN(CC)C(=O)N[C@@H]1C=C2c3cccc4[nH]cc(c34)C[C@@H]2N(C)C1 | inactive | inactive | inactive | inactive | inactive | inactive | inactive | inactive | inactive | – | inactive | inactive | – | inactive | inactive | inactive | inactive
COC(=O)c1cc(Oc2ccc(Cl)cc2Cl)ccc1[N+](=O)[O-] | inactive | inactive | inactive | inactive | – | inactive | 15.4 µM (active) | – | inactive | inactive | inactive | inactive | – | – | – | inactive | –
CC[C@H](C)[C@H]1O[C@]2(C=C[C@@H]1C)C[C@@H]1C[C@@H](C/C=C(\C)[C@@H](O[C@H]3C[C@H](OC)[C@@H](O[C@H]4C[C@H](OC)[C@@H](NC)[C@H](C)O4)[C@H](C)O3)[C@@H](C)/C=C/C=C3\CO[C@@H]4[C@H](O)C(C)=C[C@@H](C(=O)O1)[C@]34O)O2 | 3.06 µM (active) | 19.3 µM (active) | 9.69 µM (active) | 21.7 µM (active) | 27.3 µM (active) | – | – | 13.7 µM (active) | 17.4 µM (active) | 15.5 µM (active) | – | inactive | – | – | – | inactive | 27.3 µM (active)
CCCCn1cc[n+](C)c1 (tested in a mixture with another compound) | inactive | inactive | inactive | inactive | inactive | – | – | – | inactive | inactive | inactive | – | – | – | – | – | –
CC(=O)[O-].CC(=O)[O-].O.O.O.[Pb+2] | inactive | inactive | inactive | inactive | inactive | inactive | inactive | inactive | inactive | inactive | inactive | – | – | – | – | – | –
CSC(C)(C)/C=N/O | inactive | inactive | – | inactive | inactive | inactive | inactive | inactive | inactive | inactive | inactive | – | inactive | inactive | inactive | inactive | inactive
Clc1ccc(C(c2ccc(Cl)cc2)C(Cl)Cl)cc1 | 34.4 µM (active) | inactive | 54.5 µM (active) | – | inactive | inactive | 7.82 µM (active) | – | inactive | – | inactive | inactive | inactive | – | – | inactive | 62.1 µM (active) and 61.1 µM (active)
CCCCC(CC)COC(=O)c1ccccc1C(=O)OCC(CC)CCCC (configuration not stated) | inactive | inactive | – | inactive | inactive | 43.3 µM (active) | – | – | inactive | inactive | – | inactive | – | inactive | inactive | 27.3 µM (active) | inactive
Nc1nc(N)c(N)c(N)n1 | inactive | inactive | inactive | inactive | inactive | 7.74 µM (active) | inactive | – | inactive | inactive | – | – | inactive | inactive | 39.1 µM (active) | – | –
[Cl-].[Cl-].[Sn+2] | inactive | inactive | inactive | inactive | inactive | inactive | inactive | inactive | inactive | inactive | inactive | – | inactive | – | – | – | –
O=C(NC(=O)c1c(F)cccc1F)Nc1ccc(Oc2ccc(C(F)(F)F)cc2Cl)cc1F | 6.86 µM (active) | 68.6 µM (active) | inactive | inactive | – | inactive | inactive | – | – | – | inactive | inactive | inactive | inactive | inactive | – | –
Cc1c([N+](=O)[O-])c(C)c([N+](=O)[O-])c(C(C)(C)C)c1[N+](=O)[O-] | inactive | inactive | 27.3 µM (active) | – | inactive | inactive | – | – | inactive | inactive | inactive | inactive | – | inactive | inactive | inactive | inactive
C1=CCC=C1 | inactive | inactive | inactive | inactive | inactive | – | inactive | – | inactive | inactive | inactive | – | inactive | – | – | – | –
CN(C)CCc1c[nH]c2ccccc12 | inactive | inactive | inactive | inactive | – | inactive | – | – | inactive | inactive | inactive | – | – | inactive | inactive | – | inactive
O=C(O)[C@H](O)[C@@H](O)C(=O)O | inactive | inactive | inactive | inactive | inactive | inactive | inactive | inactive | inactive | inactive | inactive | – | – | inactive | inactive | inactive | –
CCOC(=O)CCN(SN(C)C(=O)Oc1cccc2c1OC(C)(C)C2)C(C)C | 54.5 µM (active) | inactive | inactive | inactive | inactive | inactive | inactive | – | inactive | inactive | inactive | – | inactive | – | – | inactive | inactive
